PubChem BioAssay AID602179 (National Center for Advancing Translational Sciences (NCATS), 2012)
Screen size: about 390,000 compounds; about 360 (0.092%) were called active. The list comes from a sample in which actives are over-represented; it also holds similar structures and randomly drawn compounds. Values without a mark were called inactive. Calls follow the shape of the dose curve; as a rule, active = well fitted inhibition curve with a large enough effect; inconclusive = small, poorly fitted or top-dose-only effect; inactive = no such curve, though single readings can be large or run the other way.

Target: Isocitrate dehydrogenase [NADP] cytoplasmic (Homo sapiens) (UniProt O75874)
Sequence (O75874 whole entry R132H, change not shown): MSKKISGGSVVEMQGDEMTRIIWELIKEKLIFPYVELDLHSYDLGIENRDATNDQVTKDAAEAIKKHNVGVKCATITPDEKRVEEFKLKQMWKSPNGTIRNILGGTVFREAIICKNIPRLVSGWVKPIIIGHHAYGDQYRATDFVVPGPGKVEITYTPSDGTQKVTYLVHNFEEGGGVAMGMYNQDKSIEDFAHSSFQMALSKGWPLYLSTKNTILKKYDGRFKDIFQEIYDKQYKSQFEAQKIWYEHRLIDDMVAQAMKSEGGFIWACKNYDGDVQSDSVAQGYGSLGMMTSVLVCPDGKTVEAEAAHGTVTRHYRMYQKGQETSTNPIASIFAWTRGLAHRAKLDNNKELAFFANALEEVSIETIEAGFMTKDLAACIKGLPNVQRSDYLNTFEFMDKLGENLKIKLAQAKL
Assay: qHTS for Inhibitors of mutant isocitrate dehydrogenase 1 (IDH1): qHTS; also: nearly all actives have a fitted effect of over 65% in size
Settings: IDH1-R132H enzyme, NADPH consumption, diaphorase/resazurin fluorescence; series mostly up to 76.6 µM; activity change, negative = inhibition: at the top concentration
Description: Unbiased genomic sequencing for 22 glioma genomes found recurrent mutation of isocitrate dehydrogenase 1 (IDH1) on chromosome 2q33-a gene encoding the cytosolic isoform of IIDH1associated with the tricarboxylic acid cycle (TCA) that catalyzes the oxidative decarboxylation of isocitrate, yielding alpha-ketoglutarate and CO2 via NADP+ to NADPH conversion. Subsequent studies confirmed the recurrent IDH mutations in up to 70% of secondary gliomas and in 10% of AML cases. […] This in effect defines IDH1 as an oncogene, and provides an extraordinary opportunity to discover chemical probes against mutant IDH1 that may translate into much needed new therapies for glioma and AML patients. […] NIH Chemical Genomics Center [NCGC] NIH Molecular Libraries Probe Centers Network [MLPCN] MLPCN Grant: DA032129 Assay Submitter (PI): Lenny Dang, Agios Pharmaceuticals
IDH1-R132H (0.5 ug/mL) was dispensed into black, solid-bottom 1536-well plates at 3 uL/well in 20 mM Tris-HCl (pH 7.5), 150 mM NaCl, 10 mM MgCl2, 4 mM beta-ME, and 0.05% protease-free BSA. Then, 23 nL of compounds or DMSO were delivered to each well using a pin tool. A pre-read was run on the Viewlux to identify fluorescent compounds (540 nm excitation filter, 598 nm emission filter, bodipy mirror and 2 second exposure). After 30 minutes of incubation with compound, 3 uL of substrate mix were dispensed (0.016 mM NADPH, 2 mM alpha-KG, 20 mM Tris-HCl (pH 7.5), 150 mM NaCl, 10 mM MgCl2, and 0.05% protease-free BSA). Plates were spun for 1 min at 1000xg and incubated at room temperature for 80 min. Then 1.5 uL of each detection reagent component for the coupling system were added (0.12 mg/mL diaphorase and 0.072 mM resazurin, each in 20 mM Tris-HCl (pH 7.5), 150 mM NaCl, 10 mM MgCl2, and 0.05% protease-free BSA ) The protein, substrate and two detection components were maintained at 4 °C throughout the screen. Additionally, the substrate and resazurin reagents were protected from light. The plates were measured on an Envision plate reader for fluorescence signal using a 540 nm excitation filter and 590 nm emission filter with 10 flashes. 1x and 0x (no-enzyme) IDH1-R132H enzyme control were used to normalize %Activity of identified inhibitors; 0x enzyme values corresponded to 100% Activity (full inhibition), while 1x IDH1-R132H enzyme values were used to normalize 0%Activity (no inhibition). Concentration-response curves were fitted to the signals arising from the resulting fluorescence. The concentration-effect curves were then classified based on curve quality (r2), response magnitude and degree of measured activity, and compounds were subsequently categorized based on their curve class. […] Keywords: isocitrate dehydrogenase, IDH1, IDH1-R132H, MLSMR, MLPCN, NIH Roadmap, qHTS, NCGC
% is scaled to controls: 0 for no effect and ±100 for the full control effect; potency is read from the fitted curve at half-maximal effect.

Compound	activity change, negative = inhibition [%]	Potency
Cn1ccc2cc(S(=O)(=O)N3CCCC(C(=O)NCc4ccccc4F)C3)ccc21 (stereo unspecified)	-13.5	–
Cc1ccc(-c2nnc(Nc3cccc(Br)c3)c3ccccc23)cc1S(=O)(=O)NCC1CCCO1 (stereo unspecified)	-14.4	–
CCOC(=O)c1c(C)oc2nc(C)nc(N(CC(C)C)CC(C)C)c12	-5.12	–
O=c1c(=O)n(Cc2c(F)cccc2Cl)ccn1Cc1ccccc1	-0.719	–
CC1CCCCN1S(=O)(=O)c1ccc(F)c(C(=O)Nc2ccccc2C(F)(F)F)c1 (stereo unspecified)	-7.74	–
CCOc1ccc(Nc2oc(/C=C/c3ccc(F)cc3)nc2C#N)cc1	0	–
CCCN1CCN(CCCNC(=O)c2ccc3nc(Cc4ccccc4)oc3c2)CC1	29.4	–
COC(=O)c1ccc(-c2c(-c3ccccc3)ncc3cc(OC)c(OC)cc23)cc1	–	39.8 µM (active)
O=C(NC(Nc1nc2ccc([N+](=O)[O-])cc2s1)(C(F)(F)F)C(F)(F)F)c1ccccc1	–	9.27 µM (active)
Cc1ccc(-n2ncc3c(N4CCC(C(N)=O)CC4)ncnc32)cc1	-7.51	–
Cc1ccc(CNC(=O)CSc2c(C)cnc3c2c(=O)n(C)c(=O)n3C)cc1	-5.79	–
Cc1nn(-c2ccc(N3CCCCC3)nn2)c(C)c1CCC(=O)NCc1ccccc1F	0	–
O=C(/C=C/c1ccccc1)Nc1cc(-c2nc3cc(Cl)ccc3o2)ccc1Cl	3.86	–
COc1ccc(C(=O)Nc2ccc(-n3nncc3-c3ccccc3)cc2)cc1OC	-24.8	–
Cc1ccccc1Nc1nn2c(=O)c3ccc(C(=O)NCCc4ccc(Cl)cc4)cc3nc2s1	2.65	–
CCC(=O)N1CCc2cc(S(=O)(=O)NCCC(=O)Nc3cccc(C)c3C)ccc21	0	–
CC(C)NC(=O)c1nn(-c2ccccc2F)nc1CO	-6.1	–
CCOc1ccc(N(CC)S(=O)(=O)N2CCCC(C(=O)NCc3ccc(SC)cc3)C2)cc1 (stereo unspecified)	-6.03	–
COc1cccc(CNC(=O)C(NS(=O)(=O)c2ccc3nc(C)sc3c2)C(C)C)c1 (stereo unspecified)	2.39	–
CCOc1cccc(NC(=O)c2ccc(F)c(S(=O)(=O)N(CC)c3cccc(C)c3)c2)c1	-1.16	–
Cc1c(Cl)cccc1-c1ccc(CNCCCSc2nnnn2C)o1	0	–

Compound	activity change, negative = inhibition [%]	Potency
Cc1ccc(C(=O)Nc2ccc(C(=O)O)cc2)cc1S(=O)(=O)Nc1ccccc1	8.34	–
Cc1ccc(O)c(NC(=O)c2cc(-c3ccc(F)cc3)no2)c1	0	–
Cc1ccc2nc(/C(C#N)=C/c3ccc(-c4ccc(C(=O)OC(C)C)cc4)o3)[nH]c2c1	-13	–
COc1ccc(CN2C(=O)CC(Cc3ccc(C)cc3)C2=O)cc1OC (stereo unspecified)	0.852	–
N#Cc1ccc(-c2cccs2)nc1SCc1ccc(Br)cc1	-10.1	–
O=C(CSc1nnc(CNC(=O)c2ccccc2)n1-c1ccc(F)cc1)Nc1ccccc1F	-2.52	–
COc1cc2ccccc2cc1C(=O)Nc1cccc(-c2nc3ccccc3o2)c1	-0.407	–
O=C(NCCc1ccc(Cl)cc1)c1ccc2nc(CCc3ccccc3)oc2c1	-6.32	–
CN(C)c1cccc(C(=O)Nc2nc3ccc(S(=O)(=O)NC(C)(C)C)cc3s2)c1	-9.07	–
Cc1ccc(Cl)cc1N1CCN(C(=O)c2cnc3c(-c4ccc(F)cc4)c(C)nn3c2C)CC1	-4.49	–
Cc1ccc(CNS(=O)(=O)c2ccc(C(=O)N(C)C)s2)cc1	0.733	–
Cc1cc(C)cc(OCC(=O)Nc2nc(-c3ccc(F)cc3)ns2)c1	-3.14	–
CCN(CCCNC(=O)c1cc2cc3cc(OC)ccc3nc2s1)c1ccccc1	3.91	–
COc1ccc(NC(=O)CSc2nccn2Cc2ccc3c(c2)OCO3)cc1	-2.7	–
O=C(C1CC1)N1CCc2cc(Br)cc(S(=O)(=O)N3CCN(c4ccccc4F)CC3)c21	-11	–
Cc1cc(C)c2oc(C(=O)Nc3ccc(S(=O)(=O)N(C)c4ccccc4)cc3)cc(=O)c2c1	1.76	–
CCc1ccc(S(=O)(=O)c2nnn3c2nc(N2CCN(CC)CC2)c2sccc23)cc1	-17.2	–
COc1ccc(C(CCN(Cc2ccc(OC)c(OC)c2)C(=O)CCl)c2ccccc2)cc1 (stereo unspecified)	–	36.9 µM (active)
COCCNC(=O)c1ccc2c(c1)N(Cc1cccc(Cl)c1)C(=O)c1ccccc1S2(=O)=O	-14.2	–
COc1ccc(Cl)cc1N(C)C(=O)c1cc2c(=O)oc3ccc(C)cc3c2s1	9.62	–
CCOc1cccc(CNC(=O)c2ccc(N3CCCC3)c(NC(=O)Nc3ccccc3CC)c2)c1	-22.9	–

Compound	activity change, negative = inhibition [%]	Potency
COc1ccc(-c2nc(Cn3c(=O)cc(C)c4c(C)nn(-c5ccccc5)c43)c(C)o2)cc1OC	14.5	–
O=C(Cn1c(=O)nc(-c2ccccc2)c2cc(Cl)ccc21)NCc1ccc(Cl)cc1	-8.72	–
CCN(CCCNC(=O)Cn1ncc2c3ccccc3n(C)c2c1=O)Cc1ccccc1	1.64	–
CCCN1C(=O)C(Cc2nc3ccccc3c(=O)n2-c2ccccc2)c2cc(C)ccc21 (stereo unspecified)	-1.15	–
O=C(CN1C(=O)CCn2nc(-c3ccccc3)cc21)NCc1ccccc1	8.18	–
COc1ccc(N2C(=O)CSC23C(=O)N(Cc2cccc(F)c2)c2ccccc23)cc1Cl (stereo unspecified)	-7.21	–
Oc1ccc(-c2nc3ccc(Cl)cn3c2Nc2ccc3c(c2)OCO3)cc1	-2.86	–
CCCc1nn2c(=O)cc(COC(=O)c3ccc(NC(=O)C(C)Oc4ccccc4)cc3)nc2s1 (stereo unspecified)	-1.97	–
Cc1ccc(C(=O)NCCSc2c(C)[nH]c3ccccc23)cc1C	15	–
COc1cc(OC)c(NC(=O)c2cc(S(=O)(=O)N3CCCC3)cn2C)cc1Cl	-0.894	–
CCCc1nc2c(c(=O)c3ccccc3n2C)c(=O)n1C1CCCCCC1	–	46.5 µM (active)
COc1ccccc1OCCCn1c(-c2ccc(Cl)cc2)nc2ccccc2c1=O	-10.3	–
O=C(COc1ccccc1Cl)Nc1ccc2nc(SCC(=O)N3CCCC3)sc2c1	-3.02	–
Cc1nn(-c2nc(-c3ccccc3)cc(C(F)(F)F)n2)c(C)c1Cl	-2.85	–
O=C(COc1ccc(Cl)cc1)Nc1ccccc1OCc1cc(=O)n2ccccc2n1	-3.61	–
CCOc1ccc(Nc2nc3c(S(=O)(=O)c4cccc(Cl)c4)nnn3c3ccsc23)cc1	11.3	–
Cc1ccccc1CCNC(=O)C1CCN(c2nc3ccccc3nc2C(F)(F)F)CC1	4.43	–
COc1cc(-c2c(-c3ccc4c(c3)OCO4)noc2C)ccc1F	11	–
CCOC(=O)c1ccc(NC(=O)CCS(=O)(=O)c2ccc(C)cc2)cc1	19.8	–
